# PubChem BioAssay AID686978 (National Center for Advancing Translational Sciences (NCATS), 2013)
# The whole screen tested about 420,000 compounds, of which about 64,000 (15%) were called active. Roughly 27% stayed inconclusive and do not appear here. Only a sample is shown. A number with no mark means an inactive call. The call rests on the fitted dose curve; in most records, active means well fitted inhibition curve with a large enough effect; inconclusive means small, poorly fitted or top-dose-only effect; inactive means flat fitted curve, though single readings scatter.
# Test: qHTS for Inhibitors of human tyrosyl-DNA phosphodiesterase 1 (TDP1): qHTS in cells in absence of CPT; further: nearly all actives have a fitted effect of over 55% in size
# Settings: DT40 Tdp1-/- hTDP1 cells, no CPT, ATP luminescence, 48 h; activity change, negative = growth inhibition: at 46.2 µM (top of the series)
# Procedure, shortened: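 A cellular qHTS used chicken DT40 cells lacking endogenous Tdp1 but carrying stably transfected human TDP1. Compounds were applied without camptothecin, and cell growth kinetics were judged by ATP-dependent luminescence after ≥48 hr.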
# On the % scale 0 is the no-effect control and ±100 the full control effect; potency means the concentration at half of the fitted maximal effect.
SMILES,"activity change, negative = growth inhibition [%]",Potency
O=C(Nc1cccc2cccnc12)c1cccc(N2C(=O)CCC2=O)c1,-26.4,
Cc1cc([N+](=O)[O-])nn1CC(=O)Nc1ccc(Cc2ccncc2)cc1,-26.3,
COc1ccc(C(=O)Nc2ccc(C3(C#N)CCCC3)cc2)cc1OC,,23.1 µM (active)
CCS(=O)(=O)N1CCCC(C(=O)NCCCN(C)Cc2ccccc2)C1 (centres undefined),2.93,
O=C(c1cc2cc(Br)cc(Br)c2oc1=O)N1CCOCC1,3.73,
O=C(N/N=C/c1ccco1)c1ccc(C(=O)N/N=C/c2ccco2)o1,1.35,
CCCN(CC(=O)Nc1ccccc1C)C(=O)c1ccc2[nH]c3c(c2c1)CC(C)CC3 (centres undefined),,20.6 µM (active)
O=C(CNC(=O)c1cccnc1)N/N=C/c1cc(Br)c(O)c(Br)c1,-14.5,
CC1CC1C(=O)OCC(=O)Nc1cccc(F)c1 (centres undefined),7.03,
CCc1ccccc1NC(=S)Nc1cc(OC)c(NC(=O)C(C)C)cc1OC,-17.7,
Cc1cccc(CN2CCN(C3CN(Cc4cn(Cc5cc(C)cc(C)c5)nn4)S(=O)(=O)C3)CC2)c1 (centres undefined),,16.4 µM (active)
CCC(CC)C(=O)Nc1cccc(C(=O)N2CCCC2)c1,-15.9,
Cc1coc2cc3oc(=O)c(CCC(=O)O)c(C)c3cc12,-14.3,
Cc1ccc(NS(=O)(=O)c2ccc(-c3ccc(=O)[nH]n3)o2)c(C)c1,7.41,
COCCN(C(=O)C(C)N1C(=O)c2ccccc2C1=O)c1c(N)n(CC(C)C)c(=O)[nH]c1=O (centres undefined),2.24,
CCOC(=O)Cn1c(SC)nc2sc3c(c2c1=O)CC(C)(C)OC3,,14.6 µM (active)
CN(c1ccc(OCC(=O)OCC(=O)Nc2cccc([N+](=O)[O-])c2)cc1)S(=O)(=O)c1ccc(F)cc1,6.72,
CCCCC(=O)N/N=C(\C)CC(=O)Nc1cc(Cl)ccc1OC,4.59,
COc1ccc(N2CCN(C(=O)COC(=O)c3cccc(S(=O)(=O)Nc4ccccc4OC)c3)CC2)cc1,,20.6 µM (active)
Cc1ccc(S(=O)(=O)N2[C@@H](c3ccccc3F)C(C(=O)O)=CC[C@H]2c2ccc(Cl)cc2)cc1,-17.6,
CCCCn1c(SCC(=O)N2CCCC2=O)nc2cc(S(N)(=O)=O)ccc21,2.67,
Cc1cc(C)cc(OCC(=O)Nc2c(C(=O)c3ccccc3)oc3ccccc23)c1,3.8,

SMILES,"activity change, negative = growth inhibition [%]",Potency
Cn1c(=O)c2c(SCC(=O)N3CCc4ccccc43)nc(-c3ccc(Cl)cc3)nc2n(C)c1=O,0.535,
COCCOC(=O)C1=C(C)NC(=O)NC1c1cc2c(cc1Br)OCO2 (centres undefined),-5.22,
COc1ccc(CCNC(=O)NS(=O)(=O)c2ccc(C)cc2)cc1OC,-5.03,
Cn1cc(CCC(=O)NC2CC2)c2ccccc21,-0.36,
CC(C)NC(=O)N1CC[C@@]2(CCCN(C(=O)c3cccn3C)C2)C1,-10.1,
O=C(C1CCCO1)N(Cc1ccccc1)c1ccccc1 (centres undefined),-1.91,
CCOC(=O)c1oc2ccccc2c1NC(=O)c1cccs1,2.22,
CCOC(=O)c1ccc[n+](CC(=O)Nc2ccccc2OC(F)F)c1,1.71,
Cn1nnc(NC(=O)CSc2ncn[nH]2)n1,-0.455,
CC1(C(=O)NS(=O)(=O)c2cccc(F)c2)CCN1C(=O)c1cccc2ccccc12 (centres undefined),-0.531,
COc1ccc(NC(=O)N2CC3(CCN(C(=O)c4cccn4C)CC3)C2)cc1,-17.9,
O=S(=O)(c1cccc(C(F)(F)F)c1)N1c2ccccc2-n2cccc2C1c1cccnc1 (centres undefined),,18.4 µM (active)
S=C(NCc1ccco1)Nc1ccc2c(c1)OCCO2,-15.8,
O=C(N/N=C/c1ccco1)c1ccc(NC(=O)C2CC2)cc1,-9.36,
CN(C)CCCNC(=S)N1CCC(c2nc3ccccc3[nH]2)CC1,10.9,
CC(=O)OCC(=O)C1CCC2C3CCC4=CC(=O)CC[C@@]4(C)C3CC[C@]12C (some centres undefined),-25.1,
CSCCC(NC(=O)COc1ccccc1)C(=O)Nc1ccc(C)cc1 (centres undefined),-28.3,
O=c1c2c(nc3cc(-c4cccc(Cl)c4)[nH]n13)CCCC2,,20.6 µM (active)
COc1cc(CCC(=O)Nc2ccncc2Cl)cc(OC)c1OC,-14.5,
Cc1cccc2[nH]c(CN(C)C(=O)C3CCC(=O)N(CCc4ccccc4)C3)nc12 (centres undefined),-10.5,
CCN(CC(=O)NCc1cccs1)C(=O)c1cccc(S(=O)(=O)Nc2ccccc2OC)c1,-11.2,
CC(=O)c1ccc(NC(=O)Cn2c(=O)oc3ccccc32)cc1,-10.3,

SMILES,"activity change, negative = growth inhibition [%]",Potency
COc1cccc(CNC(=O)C2CCCN(S(=O)(=O)N3CC(C)CC(C)C3)C2)c1 (centres undefined),-6.42,
O=C(OC(C(=O)NC1CCCC1)c1ccc(F)cc1)c1ccno1 (centres undefined),-10.5,
Cc1cccc(NC(=O)c2cccnc2Cl)n1,21.4,
CC(=O)OCC(=O)[C@@]1(O)CCC2C3CCC4=CC(=O)CC[C@@]4(C)[C@]3(F)C(O)C[C@]21C (some centres undefined),-2.28,
CC(NC(=O)C(=O)N/N=C/c1ccc(Cl)cc1)c1ccccc1 (centres undefined),-10.3,
S=C(Nc1cccc(Cl)c1)Nc1ccc2cn[nH]c2c1,-3.53,
O=C(NCc1cccnc1)c1cn(-c2ccccc2)nc1-c1cccs1,-1.88,
Cc1ccc(-c2c3c(=O)n(C)c(=O)n(C)c3cn2-c2ccccc2O)cc1,-4.34,
CCN1C(=O)[C@H]2[C@@H](c3ccc(C(F)(F)F)cc3)N[C@]3(CCCN(Cc4ccc(Br)cc4)C3=O)[C@H]2C1=O,,9.2 µM (active)
COc1ccc(C(N)c2csc(NC(=O)Nc3cccc(C(F)(F)F)c3)n2)cc1 (centres undefined),,13 µM (active)
Cc1ccc(-c2ccc(C3=CC(=O)CC(C)(C)C3=O)cc2)cc1,-100,
C=CCC[C@H](Cc1ccc(F)cc1)C(=O)OC[C@@H](Cc1c[nH]c2ccccc12)NC(=O)[C@H](CC=C)CC(=O)N[C@H](CO)Cc1ccccc1,,20.6 µM (active)
Cc1ccc2cccc(NC(=O)C(C)Oc3ccc(C)c(C)c3)c2n1 (centres undefined),-72.3,
Cc1cc(/C=C2\SC(=O)N(C)C2=O)c(C)n1-c1cccc(C(=O)O)c1,8.74,
CCOC(=O)C1=C(C)Nc2nc3ccccc3n2C1c1cccs1 (centres undefined),-0.394,
O=C(NCCCO)C(=O)Nc1c2c(nn1-c1ccccc1)CSC2,-4.47,
CC(CO)(CO)NC(=O)c1ccc(=O)[nH]n1,7.23,
Cn1c(SCC(=O)Nc2cccc(NC(=O)c3cccs3)c2)nnc1-c1ccncc1,-21.6,
CCOC(=O)c1ccc(NC2Nc3cc(C)nn3S2)cc1 (centres undefined),3,
COc1ccc(NC(=O)CN2C(=O)C(c3ccccc3)=NC23CCCCCC3)cc1OC,,18.4 µM (active)
